# Measurements: PubChem BioAssay AID652162 (Broad Institute, 2013)
# The campaign covered roughly 350,000 compounds. About 840 (0.24%) were called active. This is one part of a sample in which actives are shown more often than they occur. Rule as the data show it: active = inhibition above about 10%; inactive = the rest.
# Molecular target: Toxin B (Clostridioides difficile) (UniProt P18177)
# Experiment: TcdB glycohydrolase inhibitors, primary screen, biochemical, single point, plate reader (AID 652162)
# Settings: TcdB glycohydrolase enzymatic assay, at 9.99 µM, hits give high values
# Sequence of Toxin B (Clostridioides difficile) (P18177 whole entry, looked up): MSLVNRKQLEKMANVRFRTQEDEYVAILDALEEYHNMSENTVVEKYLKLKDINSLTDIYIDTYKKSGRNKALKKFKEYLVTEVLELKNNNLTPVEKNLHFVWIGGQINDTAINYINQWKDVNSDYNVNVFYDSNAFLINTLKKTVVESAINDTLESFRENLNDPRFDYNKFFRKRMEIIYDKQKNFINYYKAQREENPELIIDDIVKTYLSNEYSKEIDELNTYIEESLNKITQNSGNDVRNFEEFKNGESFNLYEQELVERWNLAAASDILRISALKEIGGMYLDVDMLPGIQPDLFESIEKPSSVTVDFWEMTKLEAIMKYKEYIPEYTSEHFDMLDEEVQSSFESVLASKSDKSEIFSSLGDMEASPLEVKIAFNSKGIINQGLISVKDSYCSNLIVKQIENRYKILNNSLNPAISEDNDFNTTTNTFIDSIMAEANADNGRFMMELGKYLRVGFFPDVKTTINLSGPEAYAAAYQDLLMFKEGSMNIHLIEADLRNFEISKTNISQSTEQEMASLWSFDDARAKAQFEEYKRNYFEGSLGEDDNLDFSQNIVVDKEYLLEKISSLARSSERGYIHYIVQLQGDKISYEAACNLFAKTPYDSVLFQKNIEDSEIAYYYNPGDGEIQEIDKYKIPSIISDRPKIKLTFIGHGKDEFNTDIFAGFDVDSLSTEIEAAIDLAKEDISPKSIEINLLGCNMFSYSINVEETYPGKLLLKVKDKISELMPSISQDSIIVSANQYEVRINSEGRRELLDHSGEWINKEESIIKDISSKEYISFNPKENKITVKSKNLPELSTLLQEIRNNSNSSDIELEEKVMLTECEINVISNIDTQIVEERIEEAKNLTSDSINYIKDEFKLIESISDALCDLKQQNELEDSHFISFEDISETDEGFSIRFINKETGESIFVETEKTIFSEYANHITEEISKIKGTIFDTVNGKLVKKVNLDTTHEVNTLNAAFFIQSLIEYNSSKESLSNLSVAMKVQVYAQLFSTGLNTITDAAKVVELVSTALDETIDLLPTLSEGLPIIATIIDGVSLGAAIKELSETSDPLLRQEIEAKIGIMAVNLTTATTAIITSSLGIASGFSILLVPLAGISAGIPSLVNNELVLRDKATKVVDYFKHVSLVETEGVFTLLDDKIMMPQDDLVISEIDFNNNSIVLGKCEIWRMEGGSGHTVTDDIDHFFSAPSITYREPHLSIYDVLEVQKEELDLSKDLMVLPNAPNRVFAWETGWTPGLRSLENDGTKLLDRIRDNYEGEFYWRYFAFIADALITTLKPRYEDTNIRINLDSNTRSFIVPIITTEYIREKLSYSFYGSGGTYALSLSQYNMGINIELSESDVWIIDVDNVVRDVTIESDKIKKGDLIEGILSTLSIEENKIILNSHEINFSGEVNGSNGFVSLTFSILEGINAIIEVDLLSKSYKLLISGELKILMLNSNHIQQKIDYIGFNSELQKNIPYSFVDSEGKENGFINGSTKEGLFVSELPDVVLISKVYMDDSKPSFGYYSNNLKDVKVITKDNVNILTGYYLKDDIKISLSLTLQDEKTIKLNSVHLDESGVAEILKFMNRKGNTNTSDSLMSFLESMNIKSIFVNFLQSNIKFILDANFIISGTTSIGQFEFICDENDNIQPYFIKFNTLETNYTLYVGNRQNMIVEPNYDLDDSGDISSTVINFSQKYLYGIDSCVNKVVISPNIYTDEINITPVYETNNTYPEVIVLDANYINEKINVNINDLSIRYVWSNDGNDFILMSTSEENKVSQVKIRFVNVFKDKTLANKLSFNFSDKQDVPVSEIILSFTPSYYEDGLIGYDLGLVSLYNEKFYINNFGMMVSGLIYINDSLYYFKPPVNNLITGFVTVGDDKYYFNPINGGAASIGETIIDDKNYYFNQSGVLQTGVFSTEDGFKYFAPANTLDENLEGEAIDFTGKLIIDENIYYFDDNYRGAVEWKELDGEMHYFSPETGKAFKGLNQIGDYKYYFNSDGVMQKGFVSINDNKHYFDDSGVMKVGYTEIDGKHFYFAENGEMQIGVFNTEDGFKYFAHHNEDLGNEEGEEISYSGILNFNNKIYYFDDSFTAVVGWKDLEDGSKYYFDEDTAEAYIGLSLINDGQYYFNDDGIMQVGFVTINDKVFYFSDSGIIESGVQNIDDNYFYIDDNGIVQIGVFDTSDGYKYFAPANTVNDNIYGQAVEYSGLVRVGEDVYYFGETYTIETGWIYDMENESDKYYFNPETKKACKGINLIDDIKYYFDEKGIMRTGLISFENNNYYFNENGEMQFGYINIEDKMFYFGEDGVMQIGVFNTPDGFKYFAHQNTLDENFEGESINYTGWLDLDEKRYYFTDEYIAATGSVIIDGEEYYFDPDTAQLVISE
row,SMILES,inhibition
1,O=C(CN1CCSCC1)N/N=C/c1ccc(Cl)cc1,1.98% (inactive)
2,O=C(NC1CCN(C(=S)Nc2ccc(Cl)cc2)CC1)C1CCCCC1,-0.645% (inactive)
3,C[C@@H]1CN([C@H](C)CO)C(=O)c2cc(NS(C)(=O)=O)ccc2O[C@@H]1CN(C)S(C)(=O)=O,0.537% (inactive)
4,C[C@@H]1CN([C@H](C)CO)C(=O)c2cc(NC(=O)NC3CCCCC3)ccc2O[C@@H](C)CCCCO[C@H]1CN(C)C(=O)Nc1ccccc1,0.722% (inactive)
5,COCC#Cc1cnc2c(c1)C(=O)N([C@@H](C)CO)C[C@@H](C)[C@@H](CN(C)S(=O)(=O)c1cccc(OC)c1)O2,0.452% (inactive)
6,CCOC(=O)c1ccc(NC(=S)N2CCCC2)cc1,1.01% (inactive)
7,C[C@H]1CN([C@@H](C)CO)C(=O)c2cc(C#Cc3ccccc3F)cnc2O[C@@H]1CN(C)C(=O)C1CC1,-2.35% (inactive)
8,CCC(=O)N(C)C[C@H]1Oc2cc(/C=C/c3ccccc3)ccc2S(=O)(=O)N([C@H](C)CO)C[C@H]1C,0.008% (inactive)
9,CCCC(=O)Nc1ccc2c(c1)C(=O)N(C)C[C@H](OC)[C@H](C)CN(CCc1ccccc1)[C@H](C)CO2,0.195% (inactive)
10,COCCN(Cc1nc(-c2ccc(C(F)(F)F)cc2)no1)C(C)C,1.49% (inactive)
11,O=C(C[C@@H]1C[C@@H]2c3cc(NC(=O)C4CCOCC4)ccc3O[C@@H]2[C@H](CO)O1)NCc1ccncc1,0.039% (inactive)
12,C[C@H]1CN([C@@H](C)CO)C(=O)c2cc(NS(=O)(=O)c3ccc(F)cc3)ccc2O[C@H]1CN(C)CC1CC1,-1.14% (inactive)
13,Cc1noc(C)c1NC(=O)N[C@@H]1CC[C@H](CC(=O)Nc2ccccc2)O[C@H]1CO,2.14% (inactive)
14,COc1ccc2c3c(n(C)c2c1)[C@H](CO)N(C(=O)C1CCCC1)CC31CCN(C(=O)c2ccncc2)CC1,0.361% (inactive)
15,COc1ccc(S(=O)(=O)Nc2ccc3c(c2)C(=O)N([C@H](C)CO)C[C@@H](C)[C@H](CN(C)C(=O)c2ccncc2)OCCCC[C@@H](C)O3)cc1,1.52% (inactive)
16,Cc1ccc(-c2ccc(=O)n(Cc3ccc(F)cc3Cl)n2)cc1,0.329% (inactive)
17,COc1ccccc1NC(=O)N1CC(=O)N2[C@H](C1)[C@H](c1ccc(C#Cc3ccccc3)cc1)[C@@H]2CO,0.309% (inactive)
18,C[C@H](CO)N1C[C@H](C)[C@H](CN(C)S(=O)(=O)c2ccccc2C#N)OCc2cn(nn2)CCCC1=O,-0.086% (inactive)
19,CO[C@@H]1CC[C@H]2CCN(C)C(=O)[C@@H](C)CN(C)C(=O)c3cccc(C#N)c3OC[C@@H]1O2,0.637% (inactive)
20,O=C(Nc1cccc(Cl)c1)N[C@H]1CC[C@H](CCNC(=O)C2CCOCC2)O[C@H]1CO,0.073% (inactive)
21,CN(C)c1ccc(-c2nnc(-c3cccnc3)o2)cc1,0.383% (inactive)
22,C[C@@H]1CCCCO[C@@H](CN(C)C(=O)NC2CCCCC2)[C@@H](C)CN([C@H](C)CO)C(=O)c2cc(NC(=O)CCCCCC(=O)Nc3ccccc3N)ccc2O1,0.319% (inactive)
23,COC1=C/C(=C/c2c(N)n3nc(CC(=O)N4CCOCC4)sc3nc2=O)C=CC1=O,11.3% (active)
24,COc1ccc(Cl)cc1-n1c(=S)sc2c(=O)n(-c3ccc(F)cc3)c(SCC(=O)O)nc21,20.5% (active)
25,C[C@@H]1CCCCO[C@@H](CN(C)C(=O)NC2CCCCC2)[C@H](C)CN([C@H](C)CO)C(=O)c2cc(NS(=O)(=O)c3ccc(Cl)cc3)ccc2O1,-0.076% (inactive)
26,CC(C)NC(=O)Nc1ccc2c(c1)C(=O)N([C@H](C)CO)C[C@H](C)[C@@H](CN(C)C)OCCCC[C@H](C)O2,0.315% (inactive)
